Lamin A splicing: LMNA splicing modulation. HeLa LMNA splicing GFP/RFP minigene ratio, 48 h. Potency, µM (top dose mostly 46.1 µM), without a hit: at the top dose ratio change, negative = inhibition, usual class: inhibitors. hit rate 0.01% among 200,000. AID 1487; active = well fitted inhibition curve with a large enough effect in the signal ratio, with a control signal flat, not every such curve was filed as active; inconclusive = small, poorly fitted or top-dose-only effect, or effect the other way, or a change in a side signal; the % refers to the signal ratio; also: potency is read from the fitted curve at half-maximal effect; % is scaled to controls: 0 for no effect and ±100 for the full control effect
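S3 HeLa cells stably expressing lamin A-EGFP splicing minigene plus DsRed2, 600 cells/well, 48 h compound exposure at 37C. Laser-scanning cytometry; analysed as GFP (500-530 nm)/RFP (575-640 nm) total intensity ratio; 0.5% DMSO vehicle.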
CBFb-RUNX1 inh: blocks binding between human CBF-beta and RUNX1. Potency, µM (doses to about 59.8 µM), for inactives: at the highest dose activity, negative = inhibition, hits mostly inhibitors. Q01196+Q13951. AID 1477. 230,000 tested, under 10 active. AlphaScreen CBFb-His/RUNX1-biotin binding, biochemical; active = well fitted curve in the direction sought with a large enough effect; inconclusive = small, poorly fitted or top-dose-only effect, or effect the other way, or another doubt; inactive = no such curve, though single readings can be large or run the other way; also: % of control where 0% means no effect
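His-tagged CBF-beta and biotinylated RUNX1 (30 nM each) were premixed 20 min at room temperature, exposed to compound for 15 min, then given nickel-chelate and streptavidin AlphaScreen beads (50 ng each). After 90 min, AlphaScreen signal was read.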
MBNL1 CUG block: inhibitors of human MBNL1 binding to CUG repeat RNA; Q9NR56; TR-FRET MBNL1-His/biotin-(CUG)12 binding, 665/545 ratio; Potency, µM (top dose mostly 57.5 µM), for the others: top-dose activity change, negative = inhibition, most hits filed as inhibitors; hit rate 0.036% among 280,000; AID 2675; active = well fitted inhibition curve with a large enough effect in the signal ratio, with a control signal flat, not every such curve was filed as active; inconclusive = small, poorly fitted or top-dose-only effect, or effect the other way, or a change in a side signal; inactive = no such curve, though single readings can be large or run the other way; the % refers to the signal ratio; also: potency is read from the fitted curve at half-maximal effect; % is scaled to controls: 0 for no effect and ±100 for the full control effect
Target sequence (Q9NR56 whole entry, looked up): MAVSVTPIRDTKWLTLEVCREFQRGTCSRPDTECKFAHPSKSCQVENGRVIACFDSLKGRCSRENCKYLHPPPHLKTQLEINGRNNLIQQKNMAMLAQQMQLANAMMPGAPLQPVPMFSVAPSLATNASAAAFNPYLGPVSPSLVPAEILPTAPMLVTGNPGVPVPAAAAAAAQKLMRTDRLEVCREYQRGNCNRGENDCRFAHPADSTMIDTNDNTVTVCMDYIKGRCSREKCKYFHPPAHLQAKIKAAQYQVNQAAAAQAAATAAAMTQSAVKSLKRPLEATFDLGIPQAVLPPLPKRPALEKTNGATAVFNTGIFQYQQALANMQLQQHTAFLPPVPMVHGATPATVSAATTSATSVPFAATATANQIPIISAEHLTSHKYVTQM
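TR-FRET between His-tagged MBNL1 and biotin-(CUG)12 RNA, detected with Tb anti-His antibody (0.055 ng/ul) and streptavidin-XL665 (5 nM), 60 min at room temperature. Compounds titrated 92 nM to 58 uM; 665/545 nm ratio normalized to buffer and complex controls.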
An asterisk follows results filed as active; ? = inconclusive; / = not tested or not shown; [ ] = remark or other dose. In the library only some 0.036% were active in any assay of this set; here they are far more common.

SMILES	Lamin A splicing	CBFb-RUNX1 inh	MBNL1 CUG block
O=C(O)c1ccccc1O[C@@H]1O[C@H](C(=O)O)[C@@H](O)[C@H](O)[C@H]1O	/	16%	/
CCOC(=O)c1[nH]c(=O)[nH]c1CSc1nc(C)cc(C)n1	-9%	3%	-9%
CC(C)CCNC(=O)C(CC(C)C)NC(=O)C1OC1C(=O)O (stereo unspecified)	/	7%	/
Cc1cccc(C(=O)Nc2cccc(C(=O)OCc3cc(=O)n4c5c(sc4n3)CCCC5)c2)c1	-12%[46 µM]	/	/
CC/C(=C(/c1ccccc1)c1ccc(OCCN(C)C)cc1)c1ccccc1	/	13%	/
COC(=O)c1cccc(NC(=O)c2ccccc2)c1	/	8%	-7%
CC(C)(C)C(=O)OCOP(=O)(COCCn1cnc2c(N)ncnc21)OCOC(=O)C(C)(C)C	-15%	/	/
Cc1ccc(/C=c2\sc3n(c2=O)CN(c2ccc(Br)cc2)CN=3)o1	4%	8%	?
N[C@@H](CCCCNC(=O)CCCC[C@@H]1SC[C@H]2NC(=O)N[C@H]12)C(=O)O	/	0.4µM*	/
Cc1ccc(C)c(N2CCN(C(=O)c3cc(S(=O)(=O)N4CCCCC4)cn3C)CC2)c1	-10%[46 µM]	/	/
COc1ccc(NS(=O)(=O)c2cc(C)ccc2OC)cc1OC	-20%	6%	-3%
Cc1ccc(N2CC(C(=O)Nc3ccccc3C(=O)NC3CCCCC3)CC2=O)cc1 (stereo unspecified)	1%	9%	21%
Cc1ccc(N2CCN(C(=O)CCS(=O)(=O)c3cc4c(cc3Cl)NC(=O)CO4)CC2)c(C)c1	5%[46 µM]	/	/
CCOc1cc(CNC(=O)NC2COc3ccccc3C2)cc(OCC)c1OCC (stereo unspecified)	-4%[46 µM]	/	/
COc1ccc(-c2cc(C(F)(F)F)nc(S(=O)(=O)CCCC(=O)Nc3cc(C)on3)n2)cc1OC	4µM*	-1%	12%
COc1cc(CN2CCN(c3cccc(C)c3C)CC2)cc(Br)c1O	?	0%	-17%
CCS(=O)(=O)Nc1cc(OC)c(OC)cc1Cc1nccc2cc(OC)c(OC)cc12	?	8%	-6%
CS(=O)(=O)n1nc(-c2ccc(Cl)cc2)nc1N	-8%[46 µM]	8%	-6%
CC1(C)O[C@H]2C[C@@H]3[C@H]4CCC5=CC(=O)C=C[C@]5(C)[C@@]4(F)[C@@H](O)C[C@]3(C)[C@]2(C(=O)CO)O1	?	12%	/
CCN(CCCCO)c1nc(C)nc2c1c(C)c(C)n2-c1c(C)cc(C)cc1C	/	3%	/
CC1NC(=O)NC1CCCCCC(=O)NCCc1ccccc1 (stereo unspecified)	-7%	?	0.45µM*
NC(=O)NCCC[C@H](N)C(=O)O	/	4%[21.7 µM]	/
CC12CCC=CC1C(c1ccc(/C=C/c3ccccc3)cc1F)N(Cc1ccccc1)C2=O (stereo unspecified)	/	19%	/
Cc1cccc(-n2c3nc(=O)[nH]c(=O)c-3cc3cc([N+](=O)[O-])ccc32)c1	?	-21%	?
Cc1ccc(S(=O)(=O)N2CCCc3cc(NS(=O)(=O)c4ccccc4)ccc32)cc1	-9%[46 µM]	/	/
SMILES	Lamin A splicing	CBFb-RUNX1 inh	MBNL1 CUG block
COc1ccc(OC)c(CNC(=O)CN2CC(C)Sc3ccccc32)c1 (stereo unspecified)	3%[46 µM]	/	/
CC(Oc1ccccc1)C(=O)N1CCN(Cc2cc(=O)n3nc(-c4ccccc4Cl)sc3n2)CC1 (stereo unspecified)	-15%[46 µM]	/	/
O=C(NCCOCCO)C(=O)Nc1c2c(nn1-c1ccc(F)cc1)CSC2	16%[46 µM]	/	/
COc1ccccc1-c1cc(C(F)(F)F)nc(S(=O)(=O)CCCC(=O)Nc2cc(C)on2)n1	-21%	2%	13%
Cc1cc(C)cc(NC(=O)Nc2cccnc2)c1	/	/	-18%
COc1ccc(CN2CCC3C=CCC(C(=O)O)C3C2=O)cc1OC (stereo unspecified)	/	-12%	/
Cc1noc(C)c1-c1ccc2ncnc(NCCN3CCOCC3)c2c1	10µM*	/	/
O=C(CSc1nccn1-c1cccc(Cl)c1)Nc1cccc(C(F)(F)F)c1	-8%[46 µM]	/	/
Cc1ccc(-n2ncc3c(N4CCN(Cc5ccccc5)CC4)ncnc32)cc1Cl	-20%[46 µM]	/	/
Cc1ccc(-n2nc(C)c3c(C(=O)NCCc4ccc(S(N)(=O)=O)cc4)cc(C)nc32)cc1	-4%[46 µM]	/	/
CCc1nn2c(=O)cc(COC(=O)c3ccccc3)nc2s1	-11%[46 µM]	/	/
